The test addresses Nonstructural protein 3 (Zika virus) (UniProt A0A024AXB9).
[1] abbreviates: PRVABC59, Concentration 50.0 uM, Number of replicates 1.0.

The structures appear in SMILES notation. Hit rate of the full screen: of about 2,700 compounds, about 160 (5.9%) showed an effect of 50% or more. Only a selection was taken, and strong results are over-represented in it overall.

Sequence of Nonstructural protein 3 (Zika virus) (A0A024AXB9 as listed by the source): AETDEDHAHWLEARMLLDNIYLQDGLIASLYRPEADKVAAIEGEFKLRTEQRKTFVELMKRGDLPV

Consider `O=Cc1ccc(N2CCC(C(=O)N3CCN(CCc4ccccc4)CC3)CC2)cc1`, for which the inhibition (commonly the relative decrease from the control value, in per cent) under setting [1] was found to be 37.9%.
Compound `Nc1ccc(/C=C/C(=O)C(=O)N2CCN(CCc3ccccc3)CC2)cc1` registered an inhibition (PRVABC59, Concentration 49.5 uM, Number of replicates 2.0, Standard deviation 1.009989544626084 %) of 23.1%; an inhibition (PRVABC59, Concentration 99.01 uM, Number of replicates 2.0, Standard deviation 0.19781370467497048 %) of 38.5%; an inhibition (PRVABC59, Concentration 198.0 uM, Number of replicates 2.0, Standard deviation 0.599146111439346 %) of 56%.
Regarding `O=C(/C=C/c1ccccc1)C(=O)N1CCN(CCc2ccccc2)CC1`, the inhibition was found to be 1.32% (PRVABC59, Concentration 49.5 uM, Number of replicates 2.0, Standard deviation 0.08274041706676757 %); 6.15% (PRVABC59, Concentration 99.01 uM, Number of replicates 2.0, Standard deviation 0.30038362391023454 %); 13.3% (PRVABC59, Concentration 198.0 uM, Number of replicates 2.0, Standard deviation 0.5414096494264544 %); 96.2% (PRVABC59, Concentration 200.0 uM, Number of replicates 1.0).
On to `OCCOc1cc(COc2cccnc2F)nc(N2CCNCC2)n1`, for which the inhibition is, setting by setting: (PRVABC59, Concentration 49.5 uM, Number of replicates 2.0, Standard deviation 1.0649598246775087 %) 10.8%; (PRVABC59, Concentration 99.01 uM, Number of replicates 2.0, Standard deviation 1.1158273619074888 %) 21.6%; (PRVABC59, Concentration 198.0 uM, Number of replicates 2.0, Standard deviation 0.21003831379185828 %) 36.7%.
Turning to `NC(=O)c1cn(C[C@H]2CCCN2c2ccnc3ccccc23)nn1`, the inhibition (PRVABC59, Concentration 49.5 uM, Number of replicates 2.0, Standard deviation 1.7032876695413104 %) came out at 13.6%; the inhibition (PRVABC59, Concentration 99.01 uM, Number of replicates 2.0, Standard deviation 1.9821170579482856 %) turned out to be 21.5%; the inhibition (PRVABC59, Concentration 198.0 uM, Number of replicates 2.0, Standard deviation 3.129764278957135 %) came out at 35.6%.
Under setting [1], `O=Cc1ccc(N2CCC(C(=O)N3CCC(CCN4CCCC4)CC3)CC2)cc1` came in with an inhibition of 40.2%.
Still for that read-out and setting: the result for `O=Cc1ccc(N2CCC(C(=O)N3CCN(c4ccc([N+](=O)[O-])cc4C(F)(F)F)CC3)CC2)cc1` reads 51.4%; that for `CS(=O)(=O)c1ccc(N2CCN(C(=O)C3CCN(c4ccc(C=O)cc4)CC3)CC2)c([N+](=O)[O-])c1`, 38.3%.
In the case of `Fc1ncccc1OCc1cc(Cl)nc(N2CCNCC2)n1`, the inhibition came to 15.1% (PRVABC59, Concentration 49.5 uM, Number of replicates 2.0, Standard deviation 1.0140201320428779 %); 28.4% (PRVABC59, Concentration 99.01 uM, Number of replicates 2.0, Standard deviation 1.7990689115932277 %); 49% (PRVABC59, Concentration 198.0 uM, Number of replicates 2.0, Standard deviation 0.8686404786633404 %).
Consider `COc1ccc(S(=O)(=O)n2nc(OC(=O)c3cccc(-c4ccccc4Cl)c3)cc2N)cc1`, for which the inhibition runs as follows: (PRVABC59, Concentration 49.5 uM, Number of replicates 2.0, Standard deviation 0.015159378472398365 %) 94.1%; (PRVABC59, Concentration 99.01 uM, Number of replicates 2.0, Standard deviation 0.0016885713387404585 %) 94.1%; (PRVABC59, Concentration 198.0 uM, Number of replicates 2.0, Standard deviation 0.07411371581986076 %) 93.9%.
Compound `c1ccc2sc(C3CCN(Cc4c[nH]c5ccccc45)CC3)nc2c1` gave an inhibition (PRVABC59, Concentration 49.5 uM, Number of replicates 2.0, Standard deviation 0.0213310257935456 %) of 83.5%; an inhibition (PRVABC59, Concentration 99.01 uM, Number of replicates 2.0, Standard deviation 0.10666052376433739 %) of 89.1%; an inhibition (PRVABC59, Concentration 198.0 uM, Number of replicates 2.0, Standard deviation 0.03774199707932348 %) of 90.7%.
`c1ccc(-c2csc(C3CCN(Cc4c[nH]c5ccccc45)CC3)n2)cc1`: the inhibition runs as follows: (PRVABC59, Concentration 49.5 uM, Number of replicates 2.0, Standard deviation 0.9101885047505917 %) 64.4%; (PRVABC59, Concentration 99.01 uM, Number of replicates 2.0, Standard deviation 0.676804208631579 %) 66.1%; (PRVABC59, Concentration 198.0 uM, Number of replicates 2.0, Standard deviation 0.5886424424408551 %) 66.1%.
On to `c1ccc2oc(C3CCN(Cc4c[nH]c5ccccc45)CC3)nc2c1`, for which the inhibition worked out at 37.2% (PRVABC59, Concentration 49.5 uM, Number of replicates 2.0, Standard deviation 0.07645236015003325 %); 54.7% (PRVABC59, Concentration 99.01 uM, Number of replicates 2.0, Standard deviation 0.17318915555138958 %); 70.9% (PRVABC59, Concentration 198.0 uM, Number of replicates 2.0, Standard deviation 0.13417938126885842 %).
For the compound `Cc1nc(C2CCN(Cc3c[nH]c4ccccc34)CC2)sc1C(=O)O`, the inhibition was 29.1% (PRVABC59, Concentration 49.5 uM, Number of replicates 2.0, Standard deviation 1.7503606417061577 %); 49% (PRVABC59, Concentration 99.01 uM, Number of replicates 2.0, Standard deviation 0.7623791698480982 %); 66.9% (PRVABC59, Concentration 198.0 uM, Number of replicates 2.0, Standard deviation 0.018153490590612276 %).
Regarding `COC(=O)c1csc2cc(C(=O)N3CCCc4cc(CCN)ccc43)[nH]c12`, the inhibition by setting is: (PRVABC59, Concentration 49.5 uM, Number of replicates 2.0, Standard deviation 0.9658024514724747 %) 6.59%; (PRVABC59, Concentration 99.01 uM, Number of replicates 2.0, Standard deviation 0.02626726469114151 %) 17.1%; (PRVABC59, Concentration 198.0 uM, Number of replicates 2.0, Standard deviation 0.028287616021359725 %) 35.6%.
Take `c1ccc2c([C@H]3CCN(C[C@H]4CCOC4)C3)c[nH]c2c1`: the inhibition came to 4.89% (PRVABC59, Concentration 49.5 uM, Number of replicates 2.0, Standard deviation 3.5400839111105795 %); 11.3% (PRVABC59, Concentration 99.01 uM, Number of replicates 2.0, Standard deviation 2.681337995191051 %); 20.9% (PRVABC59, Concentration 198.0 uM, Number of replicates 2.0, Standard deviation 1.591884445207739 %).
On to `CS(=O)(=O)c1ccc(N2CCNCC2)cc1NC(=O)c1cccc2ncccc12`, for which the inhibition reads like this: (PRVABC59, Concentration 49.5 uM, Number of replicates 2.0, Standard deviation 1.82855821855933 %) 11.9%; (PRVABC59, Concentration 99.01 uM, Number of replicates 2.0, Standard deviation 4.882597086209548 %) 19.4%; (PRVABC59, Concentration 198.0 uM, Number of replicates 2.0, Standard deviation 6.745947359627227 %) 12.5%.
`CCn1ccnc(N2CC[C@@H](CC(N)=O)C2)c1=O` returned an inhibition (PRVABC59, Concentration 49.5 uM, Number of replicates 2.0, Standard deviation 2.578637589312797 %) of 7.29%; an inhibition (PRVABC59, Concentration 99.01 uM, Number of replicates 2.0, Standard deviation 2.4095461189610305 %) of 15.8%; an inhibition (PRVABC59, Concentration 198.0 uM, Number of replicates 2.0, Standard deviation 1.1815224976183896 %) of 30.8%.
For the compound `Cc1cnccc1NC(=O)c1cccn(C[C@@H]2CCNC2)c1=O`, the inhibition is, setting by setting: (PRVABC59, Concentration 49.5 uM, Number of replicates 2.0, Standard deviation 1.3483593644559142 %) 2.86%; (PRVABC59, Concentration 99.01 uM, Number of replicates 2.0, Standard deviation 1.4355155911348652 %) 4.88%; (PRVABC59, Concentration 198.0 uM, Number of replicates 2.0, Standard deviation 0.7536456684870648 %) 8.2%.

The values above are taken from ChEMBL document CHEMBL5606458, “ASAP - ZIKV NS2B-NS3 protease fluorescence single point” (2024).
